This is a sample that favours compounds with a hit; in the whole collection about 2.4% have one here.
D2 antagonist – D2 dopamine receptor (human) antagonism; AID 485344; HEK293 TREx D2 cells, calcium flux, dopamine EC80; 340,000 compounds, 2% hits; inhibition, % at 10 µM; P14416; in the data active = inhibition above about 30%; inactive = below that, where a call was filed
Target sequence (P14416 whole entry, looked up): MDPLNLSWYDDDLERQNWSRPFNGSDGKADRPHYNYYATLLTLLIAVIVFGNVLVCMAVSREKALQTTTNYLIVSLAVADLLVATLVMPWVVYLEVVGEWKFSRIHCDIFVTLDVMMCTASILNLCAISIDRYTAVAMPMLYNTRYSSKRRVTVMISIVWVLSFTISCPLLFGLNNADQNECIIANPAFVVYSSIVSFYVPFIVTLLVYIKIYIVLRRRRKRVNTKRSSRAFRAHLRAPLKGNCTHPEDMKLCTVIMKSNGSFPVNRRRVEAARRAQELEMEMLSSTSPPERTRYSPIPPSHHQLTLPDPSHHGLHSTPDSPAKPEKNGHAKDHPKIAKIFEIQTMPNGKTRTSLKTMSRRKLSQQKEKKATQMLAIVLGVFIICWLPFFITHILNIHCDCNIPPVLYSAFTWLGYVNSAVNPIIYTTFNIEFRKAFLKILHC
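Calcium mobilization kinetics were recorded at 1 s intervals in tetracycline-induced HEK293 T-REx D2 cells, first for 180 s after compound addition and then 180 s after EC80 dopamine.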
D2 ag-1 – human D2 receptor agonism in beta-arrestin assay. P14416. DiscoveRx PathHunter D2 beta-arrestin, luminescence, 90 min; 100% = 57 uM dopamine signal. activation, % (no concentration beside the values). 360,000 compounds, 0.084% hits. AID 624465; in the data active = activation above about 40%; inconclusive = between about 15% and that limit
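Agonist mode: compounds alone added to overnight-plated D2 PathHunter cells for 90 min at 37 C, with 57 uM final dopamine (EC100) defining full response. Beta-arrestin recruitment detected by chemiluminescent reagent, read after 1 h at ambient temperature.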
D2 ag-2 – activates the human D2 dopamine receptor. activation, % at 2 µM. AID 485358. P14416. 340,000 compounds, 0.53% hits. HEK293 T-REx D2 cells, calcium flux agonist mode;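 active = activation over 3 SD above normal in the single-dose calcium agonist read, cut at about 30% in these data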
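Tetracycline-induced HEK293 Trex cells with D2 receptor force-coupled to calcium signaling, plated overnight at 30 C and loaded with no-wash calcium dye. Calcium flux read kinetically for 180 s after compound addition; responses flag agonists.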
D2 PAM-1 – D2 dopamine receptor (human) potentiation; AID 485347; HEK293 T-REx D2, calcium flux, EC20 dopamine potentiation; 340,000 compounds, 0.34% hits; P14416; potentiation, % at 10 µM;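 active = potentiation over 3 SD above the plate norm, cut at about 30% in these data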
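Tetracycline-induced Hek293 Trex D2 cells, force-coupled to calcium, loaded with no-wash calcium dye. Compound added with 180 s kinetic read for agonism, then EC20 dopamine and a further 180 s read for potentiation.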
D2 PAM-2 – positive allosteric modulators of human D2 dopamine receptor; P14416; DiscoveRx D2 beta-arrestin cells, luminescence, 90 min; 100% = 57 uM dopamine signal; potentiation, % (no concentration beside the values); 360,000 compounds, 0.23% hits; AID 624464; in the data active = potentiation above about 50%; inconclusive = mostly about 30% to 49%
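PathHunter beta-arrestin assay in DiscoveRx D2 cells. Compounds were added with an EC20 of dopamine (50 nM final) for 90 min at 37 deg C. Luminescence was read 1 h after detection reagent, with 57 uM dopamine as the EC100 control.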
D3 arrestin ag – confirmation of human D3 dopamine receptor agonists, beta-arrestin; shares compounds with D2 ag-2; DiscoveRx D3 beta-arrestin cells, luminescence, 90 min; Potency, µM (series often up to 76.9 µM), hits mostly activators; 2,300 compounds, 4% hits; AID 720506; also: nearly all actives have a fitted effect of over 70% in size
D2 ag-3 – D2 receptor agonism, beta-arrestin counterscreen; DiscoveRx PathHunter D2 beta-arrestin, luminescence, 90 min; response scale: percent relative to full dopamine signal; Potency, µM (titrated, usually from 76.9 µM), actives largely listed as activators; 2,300 compounds, 5.9% hits; shares compounds with D2 ag-2; also: nearly all actives have a fitted effect of over 70% in size
A number is an active result; ! = not active in a repeat. Unless noted, calls follow the shape of the dose curve; as a rule, active = well fitted activation curve with a large enough effect; inconclusive = small, poorly fitted or top-dose-only effect; inactive = flat fitted curve, though single readings scatter.

Results for Cc1nnc(NC(=O)c2cccn(Cc3ccc(Cl)cc3)c2=O)s1 ?
D2 ag-2: inactive; D2 PAM-1: inactive

How did O=C1CC(c2ccccc2Br)c2c(c3ccccc3oc2=O)O1 (stereo not given) do in these assays?
D2 ag-2: inactive; D2 PAM-1: inactive

Results for COc1ccc(C)cc1NC(=O)N(Cc1ccc2c(c1)OCO2)C1CCN(Cc2ccccc2)CC1 ?
D2 ag-2: inactive; D2 PAM-1: inactive

How did O=c1c2ccccc2nc(/C=C/c2ccccc2F)n1-c1cccc(O)c1 do in these assays?
D2 PAM-1: inactive

What do the screens show for `CCN(CC)C(=O)N[C@H]1C[C@@H]2c3cccc4[nH]cc(c34)C[C@H]2N(C)C1`?
D2 antagonist: 83; D2 ag-1: inconclusive; D2 ag-2: 83; D2 PAM-1: inactive; D2 PAM-2: inactive; D3 arrestin ag: inconclusive; D2 ag-3: 0.002µM

Results for CCN(CC)S(=O)(=O)c1cc(NC(=O)C(C)N2CC=C(c3ccccc3)CC2)ccc1C (stereo not given) ?
D2 antagonist: inactive; D2 ag-1: inconclusive; D2 ag-2: 44; D2 PAM-1: inactive; D2 PAM-2: inactive; D3 arrestin ag: inactive; D2 ag-3: inconclusive

What do the screens show for `O=C(COc1cc(Cl)ccc1Cl)Nc1ccc(Cl)cc1C(=O)c1ccccc1`?
D2 ag-2: inactive; D2 PAM-1: inactive

Results for C[C@H]1OC[C@@H](C[N+](C)(C)C)O1 ?
D2 antagonist: inactive; D2 ag-1: inactive; D2 ag-2: 40; D2 PAM-1: inactive; D2 PAM-2: inactive

How did C=C[C@@H]1C2=CCOC(=O)C2=CO[C@H]1O[C@@H]1O[C@H](CO)[C@@H](O)[C@H](O)[C@H]1O do in these assays?
D2 antagonist: inactive; D2 ag-1: inactive; D2 ag-2: inactive; D2 PAM-1: inactive; D2 PAM-2: inactive; D3 arrestin ag: inactive; D2 ag-3: inactive

How did O=C(CNC(=O)c1ccc(Cl)cc1)Nc1ccc(Br)cc1C(=O)c1ccccc1 do in these assays?
D2 antagonist: 34; D2 ag-1: inactive; D2 ag-2: inactive; D2 PAM-1: inactive; D2 PAM-2: inactive

Results for Cc1cc2c(C(F)(F)F)cc(=O)oc2c2c1NCCC2 ?
D2 antagonist: inactive; D2 ag-1: inactive; D2 ag-2: inactive; D2 PAM-1: inactive; D2 PAM-2: inactive

What do the screens show for `Cc1ccccc1N1CCN(Cc2ccc3c(c2)OCO3)CC1`?
D2 antagonist: 83; D2 ag-1: inactive; D2 ag-2: inactive; D2 PAM-1: inactive; D2 PAM-2: inactive; D3 arrestin ag: inactive; D2 ag-3: inactive

How did COc1ccc(CN2CCN(c3ccccc3)CC2)c(C)c1C do in these assays?
D2 antagonist: 65; D2 ag-1: inactive; D2 ag-2: 63; D2 PAM-1: inactive; D2 PAM-2: inactive; D3 arrestin ag: inactive; D2 ag-3: inactive

How did COC(=O)C1=C(c2ccc(F)cc2OCc2ccccc2)C[C@@H]2CC[C@H]1N2C(=O)NCc1ccccc1C(F)(F)F do in these assays?
D2 antagonist: inactive; D2 ag-1: inactive; D2 ag-2: inactive; D2 PAM-1: inactive; D2 PAM-2: inactive

What do the screens show for `O=c1cc(C(F)(F)F)c2cc3c4c(c2o1)CCCN4CCC3`?
D2 antagonist: 79; D2 ag-1: inactive; D2 ag-2: 143; D2 PAM-1: inactive; D2 PAM-2: inactive

How did Cc1ccc(OCC(=O)Nc2ccc(Cl)cc2C(=O)c2ccccc2)cc1C do in these assays?
D2 PAM-1: inactive

How did Nc1c(C(=O)Nc2ccc(F)c(Cl)c2)sc2nc3c(cc12)N1CCC3CC1 do in these assays?
D2 ag-2: inactive; D2 PAM-1: inactive

How did COc1ccc2c(c1OC)CN1CCc3cc4c(cc3[C@H]1C2)OCO4 do in these assays?
D2 antagonist: inactive; D2 ag-1: inactive; D2 ag-2: inactive; D2 PAM-1: inactive; D2 PAM-2: inactive

What do the screens show for `CCOc1ccc(CN(CCc2ccc3c(c2)OCO3)Cc2cccc(OC)c2)cc1`?
D2 PAM-1: inactive

Results for Fc1ccccc1N1CCN(Cc2ccc3c(c2)OCO3)CC1 ?
D2 antagonist: 88; D2 ag-1: 42; D2 ag-2: 78; D2 PAM-1: inactive; D2 PAM-2: inactive; D3 arrestin ag: inconclusive; D2 ag-3: inconclusive

What do the screens show for `N#CC1c2ccccc2C=CN1C(=O)c1ccc(N(CCCl)CCCl)cc1` (stereo not given)?
D2 ag-1: inactive; D2 PAM-2: inactive

Results for CN1C[C@H](C(=O)N[C@]2(C)O[C@@]3(O)[C@@H]4CCCN4C(=O)[C@H](Cc4ccccc4)N3C2=O)CC2c3cccc4[nH]cc(c34)C[C@H]21 (stereo not given in full) ?
D2 antagonist: 88!; D2 ag-1: inconclusive; D2 ag-2: 81!; D2 PAM-1: inactive; D2 PAM-2: inactive; D3 arrestin ag: inactive; D2 ag-3: inconclusive

What do the screens show for `O=C(CNC(=O)c1cccc(Cl)c1)Nc1ccc(Br)cc1C(=O)c1ccccc1`?
D2 antagonist: inactive; D2 ag-1: inactive; D2 ag-2: inactive; D2 PAM-1: inactive; D2 PAM-2: inactive

What do the screens show for `COc1ccc(Br)cc1C1SCC(=O)Nc2c1c(C)nn2-c1ccccc1C` (stereo not given)?
D2 PAM-1: inactive

What do the screens show for `CN1C[C@H](CO)C[C@@H]2c3cccc4[nH]cc(c34)C[C@H]21`?
D2 antagonist: 96; D2 ag-1: inconclusive; D2 ag-2: 84; D2 PAM-1: inactive; D2 PAM-2: 53; D3 arrestin ag: inconclusive; D2 ag-3: inconclusive

Results for CN1CC(C(=O)c2ccc(F)cc2)C(c2c(F)cccc2Cl)C1 (stereo not given) ?
D2 antagonist: inactive; D2 ag-1: inactive; D2 ag-2: inactive; D2 PAM-1: inactive; D2 PAM-2: inactive

Results for Nc1c(C(=O)Nc2ccc(OC(F)(F)F)cc2)sc2nc3c(cc12)N1CCC3CC1 ?
D2 ag-2: inactive; D2 PAM-1: inactive

How did CC1OC(C[N+](C)(C)C)CC1O (stereo not given) do in these assays?
D2 antagonist: inactive; D2 ag-1: inactive; D2 ag-2: inactive; D2 PAM-1: inactive; D2 PAM-2: inactive

Results for COC(=O)C1=C(c2ccc(F)cc2OCc2ccccc2)C[C@@H]2CC[C@H]1N2C(=O)NCc1ccccc1Br ?
D2 antagonist: inactive; D2 ag-1: inactive; D2 ag-2: inactive; D2 PAM-1: inactive; D2 PAM-2: inactive; D3 arrestin ag: inactive; D2 ag-3: inactive

How did CCc1ccc(CNCCc2c[nH]c3ccccc23)cc1 do in these assays?
D2 antagonist: inactive; D2 ag-1: inactive; D2 ag-2: inactive; D2 PAM-1: inactive; D2 PAM-2: inactive; D3 arrestin ag: inactive; D2 ag-3: inactive

What do the screens show for `CCN(CC)C(=O)c1ccc(NC(=O)CCn2nc(-c3ccc(Cl)cc3)c3ccccc3c2=O)cc1`?
D2 ag-2: inactive; D2 PAM-1: inactive

What do the screens show for `COc1ccc(OCC(=O)N2CCN(Cc3ccc(SC)cc3)CC2)cc1`?
D2 antagonist: 46; D2 ag-1: inactive; D2 ag-2: inactive; D2 PAM-1: 34!; D2 PAM-2: inactive

Results for O=P(CN1CCN(c2ccccc2)CC1)(N1CCCCC1)N1CCCCC1 ?
D2 antagonist: 37; D2 ag-1: inactive; D2 ag-2: inactive; D2 PAM-1: inactive; D2 PAM-2: inactive; D3 arrestin ag: inactive; D2 ag-3: inactive

Screening data deposited in PubChem by National Center for Advancing Translational Sciences (NCATS).
